Measured values as given in PubChem BioAssay (NCI).
About 79,000 compounds went through this panel and 15% of them were active in at least one assay; those are over-represented in the sample as a whole. Unmarked numbers belong to inactive results. Calls of active or inactive are those of the source. No stated cut-off is given here; in the data, active means growth inhibition above about 70%; inactive means the rest.

Tests used:
[1] = NCI Yeast Anticancer Drug Screen. Data for the rad50 strain (AID 155);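 further: 0% = growth of vehicle-only cultures of the same strain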; conditions: S. cerevisiae rad50 strain growth inhibition; at 50.0 µM; hits give high values
Method in brief: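 Relative growth inhibition (compound vs vehicle) was measured in yeast with a defined repair-gene alteration.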

[2] = NCI Yeast Anticancer Drug Screen. Data for the mec2-1 strain (AID 157); conditions: S. cerevisiae mec2-1 strain, at 50.0 µM, hits give high values
Method in brief: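 mec2-1 yeast strain, carrying an alteration in DNA damage repair or cell cycle control, was exposed to compounds; growth inhibition was measured relative to vehicle-treated controls.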

[3] = NCI Yeast Anticancer Drug Screen. Data for the sgs1 mgt1 strain (AID 161);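 further: 0% = growth of cultures given vehicle only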; conditions: S. cerevisiae sgs1 mgt1 strain, at 50.0 µM, hits give high values
Method in brief: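 Compounds are added to genetically altered yeast, and growth is compared with cultures given vehicle alone to give percent inhibition.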

[4] = NCI Yeast Anticancer Drug Screen. Data for the cln2 rad14 strain (AID 165);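 further: 0% = growth equal to vehicle treated cultures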; conditions: S. cerevisiae cln2 rad14 strain, at 50.0 µM, hits give high values
Method in brief: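 Yeast carrying cln2 and rad14 alterations (cell cycle control and DNA damage repair) were exposed to compounds. Growth inhibition was measured against vehicle-treated controls.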

[5] = NCI Yeast Anticancer Drug Screen. Data for the bub3 strain (AID 167); conditions: S. cerevisiae bub3 mutant strain, at 50.0 µM, hits give high values
Method in brief: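 Screening used yeast with an engineered genetic alteration affecting cell cycle control. Compound-exposed cultures were compared with vehicle cultures, and reduced growth was taken as inhibition.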

[6] = NCI Yeast Anticancer Drug Screen. Data for the mlh1 rad18 strain (AID 175); conditions: S. cerevisiae mlh1 rad18 strain growth inhibition; at 50.0 µM; hits give high values
Method in brief: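 Growth inhibition of the yeast strain was measured after compound exposure and expressed relative to vehicle-treated controls. The strain carries defined defects in DNA damage repair.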

SMILES	growth inhibition [1]	growth inhibition [2]	growth inhibition [3]	growth inhibition [4]	growth inhibition [5]	growth inhibition [6]
CCC(C(=O)c1ccccc1)[n+]1ccccc1 (centres undefined)	-4.55%	-16%	-6.7%	-15.6%	13.2%	3.05%
O=C(Nn1cnc2ccccc2c1=O)c1ccc(NC(=S)Nc2ccccc2)cc1	63.5%	-16.4%	52.7%	-27.8%	-1.45%	7.5%
Cc1c(N)cc2c(c1N)C(C)(C)CC2(C)C	1.35%	-2.2%	-0.4%	-6.35%	11.1%	-4.6%
NC(N)=N/N=C(\c1ccc(Cl)cc1)C1CC1	2.7%	-5.05%	-11.9%	-13.2%	-65.3%	10%
CC1=NOC2(C1)C(=O)Nc1ccccc12 (centres undefined)	23.2%	9.5%	8.55%	11.3%	2.85%	18.4%
O=C(Nc1ccccc1)C1C2C=CC(CC2)C1C(=O)Nc1ccccc1 (centres undefined)	-0.25%	4.95%	7.7%	-10.2%	-11.5%	-13.6%
Cc1ccc(S(=O)(=O)C23N=NC(C)(C)C2N=NC3(C)C)cc1 (centres undefined)	-10.8%	-19.8%	-6.9%	-58%	-46.6%	5.4%
O=COCCc1ccccc1	-17.9%	-6.2%	8.35%	5.4%	-8.15%	3.7%
CSc1nc(SC)c(Cl)c(C(Cl)Cl)n1	32.2%	59.2%	68.8%	7.3%	74.8% (active)	75% (active)
NC(=O)O/N=C/c1ccc(Cl)cc1	2.8%	-16.8%	-13.1%	10.3%	17.1%	9.8%
CCOc1c(CNC(=O)CCl)cc(N)cc1CNC(=O)CCl	6.45%	3.4%	-14%	10.8%	2.1%	-10.3%
c1ccc2cc3ccccc3cc2c1	5.75%	10.7%	-18.5%	-42.6%	-0.85%	3.7%
O=C(O)C1CCC(C(=O)O)S1 (centres undefined)	1.85%	-10.4%	-0.85%	-13.1%	9.9%	16.1%
O=c1cc(CO)oc(C(Nc2cccc(Cl)c2)c2ccccc2)c1O (centres undefined)	34.2%	-4.65%	23.1%	-15.2%	10.2%	21.1%
CCCC(C)C(=O)OC1CCCC1 (centres undefined)	11%	-8.1%	5.3%	-5.1%	13.6%	2.95%
C(#Cc1ccccc1)SC1=C(c2ccccc2)S/C(=C(\SC#Cc2ccccc2)c2ccccc2)S1	9.6%	7.7%	-29.4%	10.9%	-21.1%	-30.8%
C=CCc1cc(Br)ccc1O	20.7%	5.9%	-9.85%	11.1%	-17.4%	33.5%
COCOc1ccc(-c2ccc(O)cc2)cc1	10.8%	9.95%	0%	-47.2%	18.9%	5.15%
c1ccc(C(C2=Nc3cccc4cccc(c34)N2)c2ccccc2)cc1	-36.6%	-18.4%	-50.7%	11.1%	-9.75%	-22.8%
Cc1cc2c(C(C)C)c(O)c(O)c(C=Nc3ccccc3O)c2c(O)c1-c1c(C)cc2c(C(C)C)c(O)c(O)c(C=Nc3ccccc3O)c2c1O	-25.3%	-9.2%	-20.9%	-23.4%	-9.75%	-26.3%

SMILES	growth inhibition [1]	growth inhibition [2]	growth inhibition [3]	growth inhibition [4]	growth inhibition [5]	growth inhibition [6]
C=C(Br)CNCC(=C)Br	2.2%	7.25%	5%	9.65%	18.2%	-18.6%
Oc1ccc2cccc(O)c2c1	-17.6%	-33.6%	37.5%	19.9%	12%	3.9%
C[N+](C)(CC(=O)Nc1cc(C(F)(F)F)cc(C(F)(F)F)c1)CC(=O)Nc1ccc(Cl)c(C(F)(F)F)c1	99.5% (active)	99.8% (active)	99.8% (active)	99.3% (active)	99.4% (active)	99.5% (active)
Cn1c(=Nc2ccc(Cl)cc2)sc2ccccc21	-8.65%	-31.2%	-21.4%	-36.9%	1.2%	-21.9%
CC(=O)Oc1cc2c(cc1Cc1ccc3c(c1)OCO3)OCO2	-18.6%	-17.2%	-7%	-6.2%	15.9%	-14.5%
CCOC(=O)/C(=C\n1c(=O)[nH]c(=O)[nH]c1=S)C(=O)c1ccccc1	-22.8%	-17.4%	-9.25%	7.35%	-17.9%	-13.2%
N#Cc1ccc(OCCSCCCCCCCCCCSCCOc2ccc(C#N)cc2)cc1	-16.8%	-20.9%	-19.8%	-6.05%	-1%	-15.8%
COC(=O)c1ccc(C[P+](c2ccccc2)(c2ccccc2)c2ccccc2)cc1	15.5%	7.75%	44.3%	40.2%	0.95%	43.1%
O=C1CCC(CC2CCCCC2)CC1	-6.7%	-3.95%	-2.8%	-58.6%	-17.7%	-12.2%
COc1ccc2c(c1)c1cc(OC)ccc1n2CCCCOc1ccc(-c2c3ccccc3c(-c3ccc(OCCCCn4c5ccc(OC)cc5c5cc(OC)ccc54)cc3)c3ccccc23)cc1	29.1%	1.85%	-1.1%	23.9%	7.9%	29.6%
CCc1nnc2ncccn12	-1.15%	-10.9%	4.25%	-5.95%	10.4%	-2.9%
CCOC(=O)c1ccc2c(c1)C(C)(SC)C(=O)N2 (centres undefined)	-12.7%	0.7%	-2.85%	4.65%	-6.55%	-1.35%
COc1ccccc1/C(=N\OCCC(=O)O)c1cccs1	2.15%	-0.95%	5.95%	0.65%	-1.25%	-51.1%
N#CCCOCc1ccccc1	-46.8%	-23.8%	-1.05%	-3.15%	-15.1%	0.55%
CCOC(=O)C(=Cc1ccc(Oc2ccccc2)cc1)C(=O)OCC	39.4%	-6%	22.1%	24.8%	6.1%	7%
Cc1ccccc1SC(c1ccccc1)(c1ccccc1)c1ccccc1	-11.2%	-25.3%	-0.2%	-6.55%	-6.1%	-37.8%
O=C(c1ccccc1)c1c(O)c2ccccc2oc1=O	-13.6%	-24%	-7.95%	-16.8%	-4.45%	-4.5%
COc1cccc(C2CC(C)(O)Oc3cc4c(cc32)OCO4)c1O (centres undefined)	9.15%	-8.25%	-9.45%	12.1%	23.3%	6.65%
COc1cccc(-c2nsc(=O)o2)c1	41.5%	23.1%	24.3%	-1.4%	52.6%	32.6%
